# aSyn rescue = alpha-synuclein toxicity inhibition in yeast. Yeast expressing alpha-synuclein, growth rescue, BacTiter-Glo, 24 h. 0.14% of 370,000 active. Potency, µM (titrated, usually from 46.1 µM), for the others: at the top dose growth rescue (activation), most hits filed as activators; note: % of control where 0% means no effect; nearly all actives have a fitted effect of over 65% in size
#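 Rescue of yeast growth: cells expressing toxic alpha-synuclein, induced in galactose at OD600 0.02, incubated with compound 24 h at 30 C. ATP luminescence quantified growth; inhibitors of toxicity appear as activators.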
# TDP-43 yeast inh = inhibitors of TDP-43 toxicity in yeast. 1.8% of 410,000 active. TDP-43 expressing yeast growth rescue, BacTiter-Glo, 24 h. Potency, µM (highest dose often 46.1 µM), for inactives: at the top dose growth rescue (activation), hits mostly activators; note: % of control where 0% means no effect; nearly all actives have a fitted effect of over 50% in size
#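 Yeast expressing TDP-43 (pregrown in raffinose, seeded at OD600=0.02 in galactose medium) exposed to compounds 24 hr at 30 deg C. Growth read by BacTiter-Glo luminescence; rescue of toxicity appears as increased signal.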
# AT treatment = potential ataxia-telangiectasia treatment; 0.19% of 320,000 active; F2112 A-T fibroblasts, KAP-1 phosphorylation AlphaLISA; neocarzinostatin DNA damage 30 min before lysis; Potency, µM (series often up to 57.5 µM), for the others: top-dose activation, most hits filed as activators; note: % of control where 0% means no effect; nearly all actives have a fitted effect of over 45% in size
#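 hTERT-immortalized A-T patient fibroblasts (F2112), 500 cells/well in OPTI-MEM, 1% FBS, got compounds for 60 min, then NCS for 30 min at 37C. Lysates were then assayed for phospho-KAP-1 by AlphaLISA (anti-pKAP1 donor, anti-KAP1 acceptor beads), 6 hr at 25C.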
# Abeta rescue = compounds reversing amyloid beta toxicity in yeast. Potency, µM (titrated, usually from 46.1 µM), most hits filed as activators. AID 1347071. 0.063% of 410,000 active. yeast expressing A-beta42, growth rescue, OD600, 48 h; response scale: 0% DMSO, 100% iron-clioquinol control; note: nearly all actives have a fitted effect of over 55% in size
#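 Yeast growth medium received pinned compounds, then yeast cells expressing toxic A-beta were added; plates incubated at 30 C for 48 hr. Growth read as absorbance at 600 nm, normalized to DMSO and equimolar FeCl3 plus clioquinol controls.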
# Glioma ERSR ind = ER stress response induction in glioma | U87-MG GRP78 promoter luciferase reporter, 16 h | Potency, µM, for the others: at the highest dose activation, hits mostly activators | 0.02% of 420,000 active; note: series mostly up to about 76 µM; % of control where 0% means no effect; nearly all actives have a fitted effect of over 35% in size
#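 Stably transfected U87-MG glioma cells carrying a GRP78-based luciferase sensor; 16 h compound incubation. Luminescence end-point read 10 min after Bright-Glo addition at room temperature.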
# Mito fusion act = blocks mitochondrial division or promotes mitochondrial fusion; 0.23% of 320,000 active; S. cerevisiae fusion-defective mutant growth rescue, CellTiterGlo 48 h; Potency, µM (series often up to 46.1 µM), for the others: at the highest dose growth rescue (activation), usual class: activators; note: % of control where 0% means no effect; nearly all actives have a fitted effect of over 45% in size
#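 S. cerevisiae fusion-defective temperature-sensitive mutants (e.g. fzo1-1, mgm1-5) grown 48 h at 37C in YPEG (ethanol/glycerol non-fermentable) medium with 23 nl compound per well; growth rescue read as CellTiterGlo luminescence.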
# * marks the source's active call; other numbers are inactive results; i = inactive; ? = inconclusive; / = not tested or not shown. Most compounds without a hit are left out; they make up all but 2.1% or so of the library. Calls come from the whole dose curve; as a rule, active = well fitted curve in the direction sought with a large enough effect; inconclusive = small, poorly fitted or top-dose-only effect, or another doubt; inactive = no such curve, though single readings can be large; an effect the other way counts as inactive or inconclusive. Potency is the fitted concentration of half-maximal effect.
SMILES,aSyn rescue,TDP-43 yeast inh,AT treatment,Abeta rescue,Glioma ERSR ind,Mito fusion act
CCCCn1c(=O)c(C(=O)OCC)c(O)c2ccccc21,7%,16µM*,-16%,i,-10%,18%
COc1cccc(OC)c1C1=CC(=O)C[C@H](c2ccc3c(c2)OCO3)C1,-6%,?,-1%,i,-6%,21%
CC(OC(=O)c1cccs1)C(=O)NC1CCCCC1C (configuration not stated),-2%,4%,3%,i,-5%,6%
COC(=O)C1=C(C)NC(C)=C(C(=O)OC(C)(C)CN(C)CCC(c2ccccc2)c2ccccc2)C1c1cccc([N+](=O)[O-])c1 (configuration not stated),-20%,/,/,/,1%,0.65µM*
COc1ccc(-c2nc(NC(=O)Cn3ccc(C(F)(F)F)n3)sc2C)cc1,-6%,35µM*,/,i,-7%,-5%
Cc1oc(-c2ccc(C(=O)Nc3cccc(C(F)(F)F)c3)cc2)nc1CSc1ccccc1,/,0%,/,i,-6%,/
COc1cc(C(=O)Nc2nc3c(s2)Cc2c(Br)ccc(OC)c2-3)cc(OC)c1OC,/,10%,/,i,/,/
O=C(c1cccn1-c1nnc(N2CCCC2)s1)N1CCN(c2ccccc2)CC1,/,-4%,/,i,1%,/
COc1ccc(-c2ccnc3nc(N4CCN(c5ccccc5)CC4)nn23)cc1,1%,14µM*,-3%,i,0%,13µM*
Cc1ccc(-c2cc(C(F)F)nc(S(C)(=O)=O)n2)cc1,-11%,11µM*,-1%,i,-14%,0%
O=S(=O)(Nc1ccc(-c2nc3cccnc3s2)cc1)c1ccccc1F,7%,-3%,16µM*,i,6%,-1%
CCOC(=O)C1CCCCN1Cc1nc(N2CCN(C(C)=O)CC2)c2ccccc2n1 (configuration not stated),/,/,/,/,-4%,/
O=c1[nH][nH]c2c1[C@H](c1ccc(F)cc1)O[C@H](C1CCCCC1)C2,1%,32µM*,/,i,/,/
CC(C)C(=O)N1CCN(c2ccc([N+](=O)[O-])c(NC(C)c3ccccc3)c2)CC1 (configuration not stated),-1%,20µM*,-6%,i,-4%,?
N=c1nc(N)nc2n1NC(c1ccc(F)cc1)=CS2,13µM*,11µM*,-9%,i,4%,-31%
Cc1ccc(C(=O)O/N=C(\N)c2ccccn2)cc1C,-17%,10µM*,-4%,i,-14%,-2%
N/C(=N\OC(=O)/C=C/c1ccc(Br)cc1)c1ccccn1,1%,18µM*,-6%,i,-6%,12%
O=C(OCc1nnc(-c2ccc(Cl)cc2)o1)c1ccc(O)cc1,7%,-15%,-8%,i,2%,-2%
O=C(Nc1ccc(Br)cc1)c1ccc(F)c(S(=O)(=O)NCc2cccs2)c1,?,20µM*,0%,?,-1%,?
COc1ccc(N2CCN(C(=O)CSc3ncnc4scc(-c5ccc(C)cc5)c34)CC2)cc1,-5%,11µM*,/,i,-4%,/
CC1(C)N=C(SCC(=O)Nc2ccccc2)C(c2ccc(Cl)cc2)=N1,0%,18µM*,4%,i,-5%,0%
CC(=O)N1CCC[C@H]1C(=O)NCC1Cc2cc(C)cc(-c3ccc(Cl)cc3)c2O1 (some centres not stated),/,/,/,/,-1%,/
O=C(Nc1ccc(Nc2ccccc2)cc1)c1c(F)c(F)c(F)c(F)c1F,-10%,25%,-3%,i,-1%,1%
Cc1ccc(Cn2c(C(CO)Nc3nc(-c4ccc(F)cc4)cs3)nc3ccccc32)cc1 (configuration not stated),-52%,-71%,/,?,-2%,/
CCC1(C2CCN(Cc3ccoc3)CC2)NC(=O)N(CC2COc3ccccc3O2)C1=O (configuration not stated),/,/,/,/,-3%,/
SMILES,aSyn rescue,TDP-43 yeast inh,AT treatment,Abeta rescue,Glioma ERSR ind,Mito fusion act
COc1cc(=O)n2c(c1C(=O)NCc1ccco1)CCN(Cc1cccc(C)n1)CC2,/,/,/,/,-5%,/
CC1CCCC(NC(=O)COC(=O)c2cccs2)C1C (configuration not stated),10%,11µM*,-1%,?,-1%,2%
CCCCCn1c(N2CCC(Cc3ccccc3)CC2)nc2c1c(=O)[nH]c(=O)n2C,-46%,-67%,/,i,-12%,/
CC(/C=N/NC(=O)CSc1ccccn1)=C\c1ccc(C(C)C)cc1,8%,20µM*,0%,i,6%,18%
CCC(C)NC(=O)C(=O)Nc1c2c(nn1-c1ccccc1)CS(=O)(=O)C2 (configuration not stated),/,-6%,/,i,-1%,/
c1ccc(N2CCN(c3nc4ccccc4n4cnnc34)CC2)cc1,5%,35µM*,2%,i,-3%,18%
COC(=O)C1CCN(C(=O)COc2ccc(Cl)cc2)CC1,3%,1%,-3%,i,-10%,0%
COC(=O)c1ccccc1C(=O)NCC1Cc2cc(-c3nc(C)cnc3C)ccc2O1 (configuration not stated),/,/,/,/,0%,/
CC(C)CN1C(=O)/C(=C/c2cccs2)NC1=S,-23%,25µM*,-6%,i,-4%,7%
Nc1ccc2c(c1)C(=O)c1ccc(Cl)cc1-2,9%,20%,/,i,-2%,/
Cn1c(-c2ccccc2)c(O)c(=O)c2ccccc21,/,/,/,/,-4%,/
COC(=O)c1cc(CNC(=O)c2ccccc2F)cc(NC(=O)c2ccccc2OC)c1,/,/,/,/,3%,/
O=C(Cc1ccc(OCCC2CCCCC2)cc1)NO,5.6µM*,/,/,/,2%,/
CO/N=C/c1ccc(Sc2ccccc2N)c([N+](=O)[O-])c1,7%,20µM*,0%,?,-1%,12%
NC(=S)NN=C(c1ccccc1)c1ccccc1,-22%,13µM*,8%,?,1%,-9%
CCc1cc(C(=O)Nc2ccc(C)cc2Br)cs1,-1%,13µM*,7%,i,-1%,15%
O=C(O)c1cccc(N2C(=O)CSC2=S)c1,35µM*,?,-5%,i,-9%,1%
CC1(OC(=O)C2CCCC2)C(=O)C=C2C=C(c3ccsc3)N(C3CCCCC3)C=C2C1=O (configuration not stated),-16%,10µM*,45%,i,0%,-11%
Cc1ccc2nccnc2c1,/,/,/,/,-11%,/
CSc1ccc(C2c3c(oc4ccc(F)cc4c3=O)C(=O)N2c2ccc(C)cn2)cc1 (configuration not stated),/,10%,/,i,-1%,/
